Only some compounds are listed: those with a hit (about 3.5% of all), similar ones and a draw of the others.
MITF primary – inhibitors of human MITF | O75030 | AlphaScreen MITF homodimerization, bead proximity signal | inhibition, % at 2.6 µM | actives 0.91% (n = 650,000) | AID 1259374; in the data active = inhibition above about 50%
FBW7 activator – human FBW7 E3 ligase activation, primary screen; normalized activity (activation), % at 26.1 µM; AlphaScreen FBW7–phospho-cyclin E peptide binding, activator screen; actives 0.13% (n = 650,000); Q969H0; in the data active = normalized activity above about 1.9%;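 note: purified mutant Fbw7 with reduced substrate affinity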
TEAD-YAP block – TEAD-YAP interaction inhibition | HEK-TIYL cells, TEAD-Gal4/YAP UAS-luciferase luminescence | inhibition, % at 9.12 µM | actives 1.4% (n = 640,000) | AID 1259422; in the data active = inhibition above about 32%
GPR151 ag – human GPR151 activation. activation, % at 11.2 µM. actives 1% (n = 650,000). PathHunter beta-arrestin GPR151 cells, luminescence. Q8TDV0; in the data active = activation above about 4.9%
GPR151 conf act – confirmation of human GPR151 activators; shares compounds with GPR151 ag; GPR151 PathHunter beta-arrestin cells, luminescence, 90 min; % of EA-reagent control over plate median; activation, % at 11.2 µM; 6,700 tested, under 10 active;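 active = mean percent activation across replicates above the confirmation screen cutoff of 4.91%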
GPR119 ag – GPR119 activation, counter-screen for GPR151 activators; shares compounds with GPR151 ag; actives 0.3% (n = 6,700); GPR119 PathHunter beta-arrestin cells, luminescence, 90 min; 0 = compound-well median, 100 = enzyme-acceptor control; activation, % at 11.2 µM;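 active = mean percent activation in the counterscreen above 29.09%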;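 note: counterscreen on off-target GPR119 to flag nonselective hits from the GPR151 activator screen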
Target sequence (Q8TDV5 whole entry, looked up): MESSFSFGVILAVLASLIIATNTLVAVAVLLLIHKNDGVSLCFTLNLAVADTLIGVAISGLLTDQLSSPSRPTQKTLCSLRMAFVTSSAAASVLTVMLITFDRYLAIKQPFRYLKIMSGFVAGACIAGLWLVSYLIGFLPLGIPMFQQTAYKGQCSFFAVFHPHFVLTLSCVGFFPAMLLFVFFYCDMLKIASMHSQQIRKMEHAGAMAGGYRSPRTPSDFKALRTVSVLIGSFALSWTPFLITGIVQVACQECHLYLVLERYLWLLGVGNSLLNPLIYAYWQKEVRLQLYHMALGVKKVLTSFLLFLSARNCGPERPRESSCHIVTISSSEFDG
Each line names hits and unclear results; the compound was inactive in the other large screens (follow-up assays come after a bar, where shown); ! = a repeat was not active.

CC(=O)NN1C(=O)/C(=C/c2cccc(O)c2)SC1=S	GPR151 ag 6.3 | GPR151 conf act inactive | GPR119 ag inactive
O=C(Oc1c(Br)cc(C(=S)N2CCOCC2)cc1Br)c1ccc([N+](=O)[O-])cc1	none
O=C1NC(c2ccccc2)=NC1(NS(=O)(=O)c1ccc(Cl)cc1)C(F)(F)F (stereo not given)	GPR151 ag 6.9 | GPR151 conf act inactive | GPR119 ag inactive
Cc1cccc(OCC(=O)Nc2ccc(S(=O)(=O)N(C)Cc3ccccc3)cc2)c1	GPR151 ag 5.6 | GPR151 conf act inactive | GPR119 ag inactive
CN1C(=O)/C(=C2\SC(=Nc3ccc(Br)cc3)NC2=O)c2ccccc21	none
O=C(NC1CCCCC1)c1nn2c(C(F)(F)F)cc(-c3ccccc3)nc2c1Br	GPR151 ag 5.0 | GPR151 conf act inactive | GPR119 ag inactive
O=C1C2CC=CCC2C(=O)N1CC(=O)N1N=C(c2ccc(Cl)cc2)CC1c1ccco1 (stereo not given)	GPR151 ag 6.6 | GPR151 conf act inactive | GPR119 ag inactive
C=CCN1C(=O)/C(=C/c2cn(CC=C)c3ccccc23)C(=O)NC1=S	none
COc1ccc(OC)c(NC(=S)Nc2ccc(C)cn2)c1	none
Clc1cnc2nc(-c3cccnc3)[nH]c2c1	none
COC(=O)c1cc(OC)c(OC)cc1NC(=O)c1cc(Cl)ccc1Cl	GPR151 ag 6.3 | GPR151 conf act inactive | GPR119 ag inactive
Cn1c(SCc2ccccc2)nnc1C1CCCN1C(=O)c1ccc2c(c1)OCO2 (stereo not given)	GPR151 ag 5.9 | GPR151 conf act inactive | GPR119 ag inactive
COc1ccc(S(=O)(=O)/N=C2\C=CC(=O)C(Cl)=C2)cc1	none
CCOC(=O)c1[nH]c(C)c(C(=O)Nc2ccccc2)c1C	none
N#Cc1ccccc1Cn1nnc2ccccc2c1=O	none
COc1ccccc1NC(=O)c1cc2ccccc2oc1=Nc1ccc(Cl)cc1Cl	GPR151 ag 9.2 | GPR151 conf act inactive | GPR119 ag inactive
CCOC(=O)c1c(NC(=O)C(C(F)(F)F)C(F)(F)F)sc(CC)c1-c1ccccc1	none
CCCN1CC=C2C(C#N)=C(N)C(C#N)(C#N)C(c3cccc(Cl)c3Cl)C2C1 (stereo not given)	none
CCCNc1nc(-c2cccs2)nc2c1ncn2-c1ccsc1	none
CC(=O)Nc1c(C)cccc1[N+](=O)[O-]	none
CCc1ccccc1NC(=O)CN(Cc1ccccc1)S(=O)(=O)c1ccc(Br)cc1	GPR151 ag 6.6 | GPR151 conf act inactive | GPR119 ag inactive
CCCCOc1ccc(Cc2c(COCC)[nH]c(=O)[nH]c2=O)cc1	none
CC(O)CNCCOc1ccc(Cl)cc1C(C)(C)C (stereo not given)	none
CCOc1coc(C(=O)NCc2ccccc2OC)cc1=O	none
CCn1c(SCC(=O)Nc2nc(C)cs2)nc2c(c1=O)SCC2	GPR151 ag 6.3 | GPR151 conf act inactive | GPR119 ag inactive
CC(C)OC(=O)CC(NC(=O)OC(C)(C)C)c1ccccc1 (stereo not given)	GPR151 ag 8.1 (no result: TEAD-YAP block) | GPR151 conf act inactive | GPR119 ag inactive
COc1ccc(OC)c(C2C=C(c3cccnc3)Nc3ncnn32)c1 (stereo not given)	none
CC(=O)Nc1ccc(OCC(=O)NCCCc2ccccc2)cc1	none
CS(=O)(=O)N1CCC(Oc2cccc(C(=O)NCCCOc3cccnc3)c2)CC1	GPR151 ag 5.0 | GPR151 conf act inactive | GPR119 ag inactive
NC(=O)c1cc(NC(=O)c2ccco2)ccc1N1CCCCC1	GPR151 ag 6.5 | GPR151 conf act inactive | GPR119 ag inactive
CN1CCN(c2nc(-c3ccc(F)cc3)cc(C(F)(F)F)n2)CC1	none
CSCCC(NC(C)=O)C(=O)OCC(=O)Nc1sc2c(c1C#N)CCCC2 (stereo not given)	none
COc1ccccc1NC(=O)Cn1cnc2sc(C(=O)Nc3cc(F)ccc3C)c(C)c2c1=O	none
COc1ccc(Br)cc1C(=O)O	none
CCc1ccc(N2C(=O)NC(=O)/C(=C\c3cc(C)n(-c4cccnc4)c3C)C2=O)cc1	none
CCCCn1c(=O)c2c(nc3n(-c4ccc(OC)cc4OC)c(C)c(C)n23)n(C)c1=O	none
CCOC(=O)c1cc(CC)sc1NC(=O)CCBr	none
COc1ccccc1-c1nnc2sc(-c3ccc4c(c3)OCCO4)nn12	TEAD-YAP block 52.8, GPR151 ag 5.7 | GPR151 conf act inactive | GPR119 ag inactive
O=C(CN1C(=O)c2cccc([N+](=O)[O-])c2C1=O)OCc1ccc(Cl)cc1	GPR151 ag 7.3 | GPR151 conf act inactive | GPR119 ag inactive
COc1cccc(CNC(=O)c2cc3ccc(-c4ccncc4)nc3[nH]2)c1	GPR151 ag 5.2 | GPR151 conf act inactive | GPR119 ag inactive
Cn1c(=O)c2ncn(CC(=O)Nc3ccc(C(=O)O)cc3)c2n(C)c1=O	GPR151 ag 5.2 | GPR151 conf act inactive | GPR119 ag inactive
c1ccc(OCCNc2ncnc3nc(Nc4nccc5ccccc45)[nH]c23)cc1	none
O=C(Cc1ccc(F)cc1)NCCc1nnc2n1CCN(Cc1cc3ccccc3o1)CC2	GPR151 ag 5.1 | GPR151 conf act inactive | GPR119 ag inactive
O=C(Cn1cncn1)NN=C1c2ccccc2-c2ccccc21	GPR151 ag 5.2 | GPR151 conf act inactive | GPR119 ag inactive
Cc1ccc(C2C=C(c3ccc(Br)cc3)Nc3nc4ccccc4n32)cc1 (stereo not given)	GPR151 ag 5.9 | GPR151 conf act inactive | GPR119 ag inactive
Cc1c(C(=O)OC(C)C)sc(NC(=O)c2ccccc2F)c1C#N	GPR151 ag 5.8 | GPR151 conf act inactive | GPR119 ag inactive
CCc1nn(CC(=O)NCCN(C)C2CCCCC2)c(=O)c2cc3sc(C)cc3n12	GPR151 ag 8.6 | GPR151 conf act inactive | GPR119 ag inactive
COc1ccccc1NC(=O)Cn1c(=O)n(Cc2ccccc2)c(=O)c2cccnc21	GPR151 ag 5.2 | GPR151 conf act inactive | GPR119 ag inactive
O=S(=O)(c1ccc(F)c(Cl)c1)N1CCCC(N2CCOCC2)C1 (stereo not given)	GPR151 ag 12 | GPR151 conf act inactive | GPR119 ag inactive
COc1ccccc1-c1c(C(F)(F)F)oc2cc(OC(=O)C(C)C)ccc2c1=O	none
O=C(COc1ccccc1-c1ccccc1)NNC(=O)COc1ccccc1[N+](=O)[O-]	GPR151 ag 7.1 | GPR151 conf act inactive | GPR119 ag inactive
Cc1ccc(-c2nc3ccccc3s2)cc1NC(=O)c1cccc(I)c1	none
Cc1ccc(S(=O)(=O)N2CCCC2CNC(=O)Nc2ccc(Cl)cc2)cc1 (stereo not given)	GPR151 ag 6.0 | GPR151 conf act inactive | GPR119 ag inactive
COc1cc(C)c(CSCC(=O)O)cc1OC	none
COc1cc2c(cc1C1NC(=S)NC(C)=C1C(=O)N(C)C)CCCC2 (stereo not given)	GPR151 ag 8.9 | GPR151 conf act inactive | GPR119 ag inactive
